Records with an inconclusive call do not appear. A number with no mark means an inactive call. The source made the active and inactive calls. Calls come from the whole dose curve.
Experiment: Primary qHTS for inhibitors of SARS-S pseudo-typed particle cell entry (AID 1479145); note: nearly all actives have a fitted effect of over 45% in size
Conditions: SARS-S pseudotyped particle cell entry, luciferase reporter; series mostly up to 57.1 µM; activity change, negative = inhibition: at the top concentration
% is set by controls: 0 for no effect and ±100 for the full control effect.

Row | SMILES | outcome | activity change, negative = inhibition
1 | CC(C(=O)O)c1ccc(/C=C2\CCCCC2=O)cc1 (centres undefined) | inactive | –
2 | O=c1cc[nH]c(=O)[nH]1 | – | -23.8%
3 | N[C@@H](CCC(=O)N[C@@H](CS)C(=O)NCC(=O)O)C(=O)O | – | -7.11% [at 26.4 µM]
4 | O=C1CC[C@H](C(=O)N2CCCCC2)N1 | – | -3.55%
5 | O=C1O[C@H](CO)[C@@H](O)[C@H](O)[C@H]1O | – | -3.45%
6 | CN=C(NC#N)NCCSCc1nc[nH]c1C | – | -4.19%
7 | CS(=O)(=O)c1ccc([C@@H](O)[C@@H](CF)NC(=O)C(Cl)Cl)cc1 | – | 3.01%
8 | Cc1c[nH]c2ccccc12 | – | 3.59%
9 | Clc1ccc2nsnc2c1NC1=NCCN1 | – | -18.3%
10 | CCN(Cc1ccncc1)C(=O)C(CO)c1ccccc1 (centres undefined) | – | -8.99%
11 | C#C[C@]1(O)CC[C@H]2[C@@H]3CCc4cc(OC5CCCC5)ccc4[C@H]3CC[C@@]21C | – | -18.4%
12 | NS(=O)(=O)c1cc(-c2nn[nH]n2)c(NCc2cccs2)cc1Cl | – | -22.1%
13 | CCCCCCCC(=O)OCC(COC(=O)CCCCCCC)OC(=O)CCCCCCC | – | -23.7%
14 | CC(C)Cc1ccc(C(C)C(=O)O)cc1 (centres undefined) | inactive | –
15 | COCCCOc1ccnc(CS(=O)c2nc3ccccc3[nH]2)c1C (centres undefined) | inactive | –
16 | CCOC(=O)c1ccccc1O | inactive | –
17 | OC[C@H]1O[C@@H](Oc2ccc(O)cc2)[C@H](O)[C@@H](O)[C@@H]1O | – | -38.4%
18 | Cc1cc(C)nc(NS(=O)(=O)c2ccc(N)cc2)n1 | inactive | –
19 | CCN1CCCC1CNC(=O)c1cc(S(=O)(=O)CC)c(N)cc1OC (centres undefined) | inactive | –

Row | SMILES | outcome | activity change, negative = inhibition
20 | C[C@]12CCC(=O)C=C1CC[C@@H]1[C@@H]2[C@@H](O)C[C@@]2(C)[C@H]1CC[C@]2(O)C(=O)COC(=O)CCC(=O)O | inactive | –
21 | O=C(CS(=O)Cc1ccco1)NC/C=C\COc1cc(CN2CCCCC2)ccn1 (centres undefined) | – | -15.3%
22 | NCCNCCNCCN | – | -13%
23 | CC(=O)Oc1cccc(O)c1 | – | -28.5%
24 | COc1ccc(C2C(=O)c3ccccc3C2=O)cc1 | – | -22.4%
25 | CCCCC(O)/C=C(C)/C=C/C=C/C(=O)N1CCCC1=O (centres undefined) | – | -1.79%
26 | NC(N)=Nc1nc(CSCC/C(N)=N/S(N)(=O)=O)cs1 | inactive | –
27 | Nc1ccc(C(=O)O)cc1 | – | -13%
28 | CC(=O)[C@@]1(O)CC[C@H]2[C@@H]3C[C@H](C)C4=CC(=O)C=C[C@]4(C)[C@@]3(F)[C@@H](O)C[C@@]21C | inactive | –
29 | O=C(O)Cc1cccc(-c2cc(CCCCCCc3ccc(O[C@H]4O[C@H](CO)[C@@H](O)[C@H](O)[C@@H]4O)c(-c4cccc(CC(=O)O)c4)c3)ccc2O[C@H]2O[C@H](CO)[C@@H](O)[C@H](O)[C@@H]2O)c1 | – | -22.9% [at 0.573 µM]
30 | Clc1cccc(C(c2ccc3nc[nH]c3c2)n2ccnc2)c1 (centres undefined) | inactive | –
31 | CC(=O)OC(C)C[N+](C)(C)C (centres undefined) | – | -3.72%
32 | CC(=O)OCC(COC(C)=O)OC(C)=O | inactive | –
33 | NC(=O)NC1NC(=O)NC1=O (centres undefined) | – | -27.8%
34 | Nc1c(I)cc(I)c(C(=O)N(CCC(=O)O)c2ccccc2)c1I | inactive | –
35 | COc1cc(/C=C/C(=O)O[C@H]2CC[C@]34C[C@]35CC[C@]3(C)[C@@H]([C@H](C)CCC=C(C)C)CC[C@@]3(C)[C@@H]5CC[C@H]4C2(C)C)ccc1O | – | -14.4%
36 | O=c1[nH]c(=O)n([C@H]2O[C@H](CO)[C@@H](O)[C@@H]2O)cc1/C=C\Br | – | -4.23%
37 | O=C(O)/C=C\C(=O)O | – | -15%

Experiment: Primary qHTS for Huh7 cytotoxicity: counterscreen for inhibitors of MERS-S pseudotyped particle cell entry (AID 1479147)
Conditions: cell viability read-out; series mostly up to 57.1 µM; activity change, negative = cytotoxicity: at the top concentration

Row | SMILES | activity change, negative = cytotoxicity | outcome
38 | CC(C(=O)O)c1ccc(/C=C2\CCCCC2=O)cc1 (centres undefined) | -18.1% | –
39 | O=c1cc[nH]c(=O)[nH]1 | 0.601% | –
40 | N[C@@H](CCC(=O)N[C@@H](CS)C(=O)NCC(=O)O)C(=O)O | -7.86% [at 26.4 µM] | –
41 | O=C1CC[C@H](C(=O)N2CCCCC2)N1 | – | inactive
42 | O=C1O[C@H](CO)[C@@H](O)[C@H](O)[C@H]1O | – | inactive
43 | CN=C(NC#N)NCCSCc1nc[nH]c1C | – | inactive
44 | CS(=O)(=O)c1ccc([C@@H](O)[C@@H](CF)NC(=O)C(Cl)Cl)cc1 | – | inactive
45 | Cc1c[nH]c2ccccc12 | – | inactive
46 | Clc1ccc2nsnc2c1NC1=NCCN1 | – | inactive
47 | CCN(Cc1ccncc1)C(=O)C(CO)c1ccccc1 (centres undefined) | – | inactive
48 | C#C[C@]1(O)CC[C@H]2[C@@H]3CCc4cc(OC5CCCC5)ccc4[C@H]3CC[C@@]21C | – | inactive
49 | NS(=O)(=O)c1cc(-c2nn[nH]n2)c(NCc2cccs2)cc1Cl | -15% | –
50 | CCCCCCCC(=O)OCC(COC(=O)CCCCCCC)OC(=O)CCCCCCC | – | inactive
51 | CC(C)Cc1ccc(C(C)C(=O)O)cc1 (centres undefined) | – | inactive
52 | COCCCOc1ccnc(CS(=O)c2nc3ccccc3[nH]2)c1C (centres undefined) | -7.98% | –
53 | CCOC(=O)c1ccccc1O | – | inactive
54 | OC[C@H]1O[C@@H](Oc2ccc(O)cc2)[C@H](O)[C@@H](O)[C@@H]1O | – | inactive
55 | Cc1cc(C)nc(NS(=O)(=O)c2ccc(N)cc2)n1 | – | inactive
56 | CCN1CCCC1CNC(=O)c1cc(S(=O)(=O)CC)c(N)cc1OC (centres undefined) | – | inactive

Row | SMILES | activity change, negative = cytotoxicity | outcome
57 | C[C@]12CCC(=O)C=C1CC[C@@H]1[C@@H]2[C@@H](O)C[C@@]2(C)[C@H]1CC[C@]2(O)C(=O)COC(=O)CCC(=O)O | – | inactive
58 | O=C(CS(=O)Cc1ccco1)NC/C=C\COc1cc(CN2CCCCC2)ccn1 (centres undefined) | – | inactive
59 | NCCNCCNCCN | – | inactive
60 | CC(=O)Oc1cccc(O)c1 | -2.18% | –
61 | COc1ccc(C2C(=O)c3ccccc3C2=O)cc1 | – | inactive
62 | CCCCC(O)/C=C(C)/C=C/C=C/C(=O)N1CCCC1=O (centres undefined) | – | inactive
63 | NC(N)=Nc1nc(CSCC/C(N)=N/S(N)(=O)=O)cs1 | – | inactive
64 | Nc1ccc(C(=O)O)cc1 | – | inactive
65 | CC(=O)[C@@]1(O)CC[C@H]2[C@@H]3C[C@H](C)C4=CC(=O)C=C[C@]4(C)[C@@]3(F)[C@@H](O)C[C@@]21C | – | inactive
66 | O=C(O)Cc1cccc(-c2cc(CCCCCCc3ccc(O[C@H]4O[C@H](CO)[C@@H](O)[C@H](O)[C@@H]4O)c(-c4cccc(CC(=O)O)c4)c3)ccc2O[C@H]2O[C@H](CO)[C@@H](O)[C@H](O)[C@@H]2O)c1 | – | inactive [at 0.573 µM]
67 | Clc1cccc(C(c2ccc3nc[nH]c3c2)n2ccnc2)c1 (centres undefined) | -21.9% | –
68 | CC(=O)OC(C)C[N+](C)(C)C (centres undefined) | 0.695% | –
69 | CC(=O)OCC(COC(C)=O)OC(C)=O | 2.3% | –
70 | NC(=O)NC1NC(=O)NC1=O (centres undefined) | – | inactive
71 | Nc1c(I)cc(I)c(C(=O)N(CCC(=O)O)c2ccccc2)c1I | – | inactive
72 | COc1cc(/C=C/C(=O)O[C@H]2CC[C@]34C[C@]35CC[C@]3(C)[C@@H]([C@H](C)CCC=C(C)C)CC[C@@]3(C)[C@@H]5CC[C@H]4C2(C)C)ccc1O | 2.82% | –
73 | O=c1[nH]c(=O)n([C@H]2O[C@H](CO)[C@@H](O)[C@@H]2O)cc1/C=C\Br | -15.8% | –
74 | O=C(O)/C=C\C(=O)O | – | inactive
